High-throughput results as filed in PubChem BioAssay.
BioA inh-1 – blocks M. tuberculosis BioA enzyme activity; purified M. tuberculosis BioA enzyme, plate reader; inhibition, % at 9.99 µM; 360,000 compounds, 0.096% hits; AID 602481; in the data active = inhibition above about 40%; inconclusive = no clear call, values can overlap the other calls
Y pestis TopoI – inhibitors of Yersinia pestis topoisomerase I; 360,000 compounds, 0.064% hits; activity, % at 10 µM; AID 504884; Y. pestis Topo-I cleavage product accumulation, plate reader; in the data active = activity above about 50%, passing the limit was not always enough; inconclusive = no clear call, values can overlap the other calls
TcdB inh – TcdB glycohydrolase inhibition; AID 652162; P18177; inhibition, % at 9.99 µM; 350,000 compounds, 0.24% hits; TcdB glycohydrolase enzymatic assay, plate reader; in the data active = inhibition above about 10%
BioA inh-2 – Mtb BioA enzyme inhibition; shares compounds with BioA inh-1; purified BioA enzyme, plate reader, dose response; 310 tested, under 10 active; max activity, %;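 also: top concentration of the dilution series was 10 µM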
HepG2 cytotox – cytotoxicity in HepG2 cells; 310 tested, under 10 active; plate reader; max activity, %; shares compounds with BioA inh-1
NIH3T3 tox 5 – cytotoxicity in NIH3T3 cells | shares compounds with BioA inh-1 | plate reader | activity change, negative = cytotoxicity, % at 26 µM | 310 tested, under 10 active
Starred values were filed as active, the others as inactive; i = inactive; ? = inconclusive; . = no result given; [ ] = another dose, or the depositor's remark. Shown are actives, neighbours in structure and some others; about 0.32% of the full set was active somewhere. Unless noted, no rule for the calls is given here.

SMILES | BioA inh-1 | Y pestis TopoI | TcdB inh | BioA inh-2 | HepG2 cytotox | NIH3T3 tox 5
Cc1cc(NC(=O)CCCS(=O)(=O)c2nc(-c3cccs3)cc(C(F)(F)F)n2)no1 | 14 | 7 | 0 | . | . | .
Cc1ccccc1S(=O)(=O)NCC[C@H]1CC[C@@H](NC(=O)Nc2cccc(F)c2)[C@H](CO)O1 | 46* | . | 1 | -5 | i | 0
Cc1ccc(S(=O)(=O)N(C)C[C@@H]2Oc3c(cccc3N(C)C)C(=O)N([C@H](C)CO)C[C@@H]2C)cc1 | 1 | . | 0 | . | . | .
C[C@@H]1CN([C@@H](C)CO)S(=O)(=O)c2ccc(-c3ccc(F)cc3)cc2O[C@@H]1CN(C)C | 1 | . | 1 | . | . | .
CN(Cc1ccccc1)C(=O)CCS(=O)(=O)c1ccc2c(c1)NC(=O)CS2 | 41* | 16 | . | 8 | 18 | 8
C[C@@H]1CCCCO[C@@H](CN(C)Cc2ccc(C(F)(F)F)cc2)[C@H](C)CN([C@@H](C)CO)C(=O)c2cc(NS(C)(=O)=O)ccc2O1 | 6 | . | . | . | . | .
O=C(Nc1cccnc1)c1ccc(N2CCCC2)c([N+](=O)[O-])c1 | 72* | 1 | -1 | -7 | -12 | 1
C[C@H](CO)N1C[C@H](C)[C@H](CN(C)C(=O)Nc2ccc(C(F)(F)F)cc2)Oc2c(NC(=O)Nc3ccc(C(F)(F)F)cc3)cccc2C1=O | -5 | . | . | . | . | .
C[C@H]1CN([C@@H](C)CO)C(=O)c2cc(C#CC3CC3)cnc2O[C@H]1CN(C)Cc1ccccn1 | 6 | . | 0 | . | . | .
O=C(C[C@H]1CC[C@@H]2[C@H](COC[C@@H](O)CN2S(=O)(=O)c2ccccc2)O1)N1CCOCC1 | -2 | . | -1 | . | . | .
CCCN1C(=O)COc2ccc(C(=O)c3ccccc3C(=O)O)cc21 | . | 15 | 0 | . | . | .
O=C(Nc1ncc2c(n1)CC(c1ccccc1)CC2=O)c1ccco1 (stereo not drawn) | 98* | -5 | 3 | 6 | 17 | 3
COc1ccc(-c2nc3cnccn3c2Nc2ccc3c(c2)OCO3)cc1 | 54* | 8 | -2 | -3 | 4 | -12
CC[C@H](C)[C@H]1CNC(=S)N1CC1CCN(CCC(C)(C)C)CC1 | -1 | 2 | -11 | . | . | .
O=C(NCC[C@@H]1CC[C@@H](NC(=O)c2cnccn2)[C@H](CO)O1)c1ccc2c(c1)OCO2 | 11 | . | 0 | . | . | .
CN1c2ccc(-c3cccc(F)c3)cc2[C@H]2[C@H](CCN2C(=O)C2CC2)[C@H]1CO | 41* | . | -3 | 6 | i | 0[23.5 µM]
Cc1ccc(Cc2c(C)nc3nc(SCC(=O)NCCCN4CCCCC4)nn3c2C)cc1 | 54* | 12 | -1 | -2 | -12 | 10
COC(=O)[C@@H]1[C@@H](CO)[C@@H]2Cn3c(ccc(-c4ccccc4)c3=O)[C@@H]2N1Cc1cccc(F)c1 | 42* | . | 0 | 5 | i | -7
CCc1cc(-c2n[nH]c(C)c2-c2nc3ccccc3s2)c(O)cc1OCC(=O)NN | . | -11 | 0 | . | . | .
O=C(CC1CC1)N1[C@@H](CO)[C@H](c2ccccc2)C12CN(Cc1ccncc1)C2 | . | . | -1 | . | . | .
CO[C@H]1CN(C)C(=O)c2cc(NC(=O)Nc3ccc(Cl)cc3)ccc2OC[C@@H](C)N(C(=O)Nc2c(C)noc2C)C[C@H]1C | -2 | . | . | . | . | .
O=c1[nH]c2cc([N+](=O)[O-])ccc2c2ccc([N+](=O)[O-])cc12 | . | -11 | 2 | . | . | .
O=C(NCc1ccccc1Cl)[C@H]1CCCN1C(=O)[C@H]1CCCN1 | . | . | 0 | . | . | .
CCNC(=O)[C@H]1[C@H](CO)[C@H]2Cn3c(ccc(-c4cccnc4)c3=O)[C@H]2N1Cc1ccc2c(c1)OCO2 | 18 | . | 1 | . | . | .
COc1cccc(-c2ccc3c(c2)[C@H]2[C@H](CCN2C(=O)C2CCC2)[C@@H](CO)N3)c1 | 60* | . | . | -10 | i | -2
SMILES | BioA inh-1 | Y pestis TopoI | TcdB inh | BioA inh-2 | HepG2 cytotox | NIH3T3 tox 5
CO[C@H]1CN(C)C(=O)c2ccc(NC(=O)Nc3ccccc3F)cc2OC[C@H](C)N(C(C)=O)C[C@H]1C | 0 | . | 1 | . | . | .
CCC(Sc1nc2ccsc2c(=O)n1Cc1ccc(C(=O)O)cc1)C(=O)Nc1cccc(OC)c1 (stereo not drawn) | 75* | -3 | -1 | -6 | -11 | -1
COc1ccc(-c2cc(C(=O)Nc3cc(C)nn3-c3ccccc3)no2)cc1 | 0 | 4 | . | . | . | .
COc1cccc(-c2ccc3c(c2)[C@@H]2[C@@H](CCN2C(=O)C2CCCCC2)[C@@H](CO)N3)c1 | . | . | 1 | . | . | .
Cc1ccc(NS(=O)(=O)c2ccc(Cl)c(N=Nc3c(O)[nH]c(=O)[nH]c3=O)c2)cc1Cl | 3 | -3 | 0 | . | . | .
Cc1noc(C)c1S(=O)(=O)Nc1cccc2c1O[C@H](CN(C)Cc1ccc(Oc3ccccc3)cc1)[C@H](C)CN([C@@H](C)CO)C2=O | 0 | . | 1 | . | . | .
O=C(O)CCS(=O)(=O)c1nc(-c2cccs2)cc(C(F)(F)F)n1 | 57* | 7 | -2 | -7 | -9 | -2
Clc1ccc2nc(-c3ccccc3)c(Cc3ccccc3)n2c1 | -1 | 45 | 3 | . | . | .
CCCN1C[C@@H](C)[C@@H](OC)CN(C)C(=O)c2ccc(NC(=O)c3ccc(F)cc3)cc2OC[C@H]1C | 1 | . | . | . | . | .
O=C(COc1ccc2ccc(=O)oc2c1)Nc1cccnc1 | 49* | 3 | 0 | -9 | -7 | -4
Cc1ccc2c(c1)/C(=C/c1ccc(F)cc1)C(=O)N2 | 0 | 14 | 2 | . | . | .
CCNC(=O)[C@H]1[C@H](CO)[C@H]2Cn3c(ccc(-c4ccccc4)c3=O)[C@@H]1N2Cc1cccnc1 | -1 | . | 0 | . | . | .
O=C(OCC(=O)N1CCCc2ccccc21)c1ccc(S(=O)(=O)C(F)F)cc1 | . | 15 | -4 | . | . | .
Cc1noc(C)c1NC(=O)N[C@@H]1CC[C@@H](CCNC(=O)C2CC2)O[C@H]1CO | -3 | . | 0 | . | . | .
C[C@@H]1CN([C@@H](C)CO)C(=O)c2cc(C#Cc3cccnc3)cnc2O[C@H]1CN(C)S(C)(=O)=O | 74* | . | 0 | 6 | i | 1
CCOC(=O)C1=C(C)Nc2sc(C(=O)c3ccc(OC)cc3)c(N)c2C1c1ccc(C(=O)OC)cc1 (stereo not drawn) | -2 | 3 | 1 | . | . | .
CCCCC(=O)NNC(=S)NC(=O)c1ccc(C)cc1 | . | 8 | 2 | . | . | .
CCCC#Cc1cnc2c(c1)C(=O)N([C@H](C)CO)C[C@H](C)[C@@H](CN(C)C(=O)C1CCCCC1)O2 | 0 | . | . | . | . | .
O=C(NCc1cccc(Cl)c1)C1Cc2c(-c3cccc(F)c3)ccnc2O1 (stereo not drawn) | 1 | 24 | 2 | . | . | .
CC(C)(C)[S@](=O)N1Cc2cc(C(=O)NCCc3ccncc3)nc(-c3cccc(-c4ccncc4)c3)c2[C@@H]1CCO | 10 | . | 0 | . | . | .
C(=N\N1CCN(Cc2ccccc2)CC1)/c1ccc(-c2ccccc2)cc1 | -1 | -9 | 1 | . | . | .
COc1ccc(Cc2c(-c3ccc(OC)c(OC)c3)nc3ccc(C)cn23)c(C)c1 | 79* | . | 2 | 4 | -3 | -1
C[C@@H]1CN([C@@H](C)CO)C(=O)c2cc(NC(=O)CCN3CCOCC3)ccc2O[C@H]1CN(C)Cc1ccc(Cl)c(Cl)c1 | 1 | . | 0 | . | . | .
Cc1nnc(N2CCC(C(=O)N3CCCCC3)CC2)c2nn(-c3ccc(Cl)cc3)c(C)c12 | 51* | 25 | . | 4 | 11 | -5
